Pf Dd2 growth = blocks growth of Plasmodium falciparum Dd2 parasites | activity change, % at 10 µM | AID 1159554 | P. falciparum Dd2 growth, SYBR Green, 72 h; active compounds read low | 94,000 compounds, 2.3% hits; in the data active = activity change below about -80%
C diff growth = inhibitors of Clostridium difficile growth; Clostridium difficile clinical isolate growth, OD600, 24 h; active compounds read low; growth activity, negative = inhibition, % at 16 µg/mL (by protocol); 86,000 compounds, 0.25% hits;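 active = mean growth activity at or below -80% and every replicate also at or below -80%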
Hits are given with their value; ! = repeats disagree. Compounds with a hit are over-represented: about 2.3% of the library has one in this group of screens.

`COc1ccccc1CN1CC[C@@H]2[C@H]1c1cc(-c3cccc(F)c3)ccc1N[C@@H]2CO` gave Pf Dd2 growth inactive and C diff growth inactive.
`O=C(C1CCCC1)N1C[C@@H]2N[C@H](C1)C2c1ccc(-c2ccncc2)cc1` (stereo partly specified) gave Pf Dd2 growth inactive and C diff growth inactive.
Screening C[C@@H]1CN([C@@H](C)CO)C(=O)c2cc(NS(=O)(=O)c3ccc(F)cc3)ccc2O[C@@H](C)CCCCO[C@H]1CN(C)C(=O)Nc1cccc2ccccc12 returned Pf Dd2 growth -86 and C diff growth inactive.
`C[C@H]1CN([C@@H](C)CO)C(=O)c2cc(NC(=O)Cc3ccccc3)ccc2O[C@H]1CN(C)Cc1ccc(C(=O)Nc2ccccc2N)cc1` gave Pf Dd2 growth inactive and C diff growth inactive.
`COc1cccc(C#Cc2cnc3c(c2)C(=O)N([C@H](C)CO)C[C@@H](C)[C@@H](CN(C)C(=O)C2CCCCC2)O3)c1` gave Pf Dd2 growth inactive and C diff growth inactive.
Screening O=C(C[C@@H]1CC[C@H]2[C@@H](COC[C@@H](O)CN2C(=O)Nc2ccc(Cl)c(Cl)c2)O1)NCc1ccc(F)cc1 returned Pf Dd2 growth inactive and C diff growth inactive.
For C[C@H](CO)N1C[C@H](C)[C@@H](CN(C)Cc2ccncc2)Oc2ccc(NC(=O)C3CCCCC3)cc2CC1=O the results were Pf Dd2 growth inactive and C diff growth inactive.
For C[C@H]1CN([C@@H](C)CO)C(=O)c2cc(NC(=O)Nc3cccc4ccccc34)ccc2O[C@H]1CN(C)S(=O)(=O)c1cn(C)cn1 the results were Pf Dd2 growth inactive.
For CCC(=O)Nc1ccc2c(c1)C(=O)N(C)C[C@@H](OC)[C@@H](C)CN(C(=O)c1ccccc1F)[C@H](C)CO2 the results were Pf Dd2 growth inactive.
For COc1cccc(S(=O)(=O)N(C)C[C@H]2Oc3ncc(C#CCN(C)C)cc3C(=O)N([C@H](C)CO)C[C@@H]2C)c1 the results were Pf Dd2 growth inactive and C diff growth inactive.
`COc1cccc(C#Cc2cnc3c(c2)C(=O)N([C@H](C)CO)C[C@H](C)[C@H](CN(C)C(=O)C2CCCCC2)O3)c1` gave Pf Dd2 growth -86 and C diff growth inactive.
`C[C@@H]1CN([C@H](C)CO)C(=O)c2cc(NC(=O)Nc3ccc(C(F)(F)F)cc3)ccc2O[C@@H](C)CCCCO[C@@H]1CN(C)C(=O)Nc1cccc2ccccc12` gave Pf Dd2 growth -82 and C diff growth inactive.
Screening O=C1CN(Cc2ccccc2)C[C@H]2[C@@H](c3ccc(Br)cc3)[C@H](CO)N12 returned Pf Dd2 growth inactive and C diff growth inactive.
Screening COc1ccc2c3c([nH]c2c1)[C@H](CO)N(C(=O)Nc1cccc(F)c1)CC31CCN(S(=O)(=O)c2cccc(C)c2)CC1 returned Pf Dd2 growth -82 and C diff growth inactive.
For CO[C@H]1CN(C)C(=O)c2ccc(NC(=O)c3nc4ccccc4s3)cc2OC[C@@H](C)N(Cc2ccncc2)C[C@H]1C the results were Pf Dd2 growth inactive.
`COc1ccc(C#Cc2ccc([C@@H]3[C@@H](CO)N4CCCCN(Cc5ccccc5F)C[C@@H]34)cc2)cc1` gave Pf Dd2 growth inactive and C diff growth inactive.
`C[C@@H]1CN([C@@H](C)CO)C(=O)c2cc(NC(=O)Nc3cccc4ccccc34)ccc2O[C@@H](C)CCCCO[C@H]1CN(C)C(=O)Nc1cccc2ccccc12` gave Pf Dd2 growth inactive.
`COc1cccc(-c2ccc3c(c2)[C@@H]2[C@@H](CCN2Cc2ccccc2OC)[C@@H](CO)N3)c1` gave Pf Dd2 growth inactive and C diff growth -98.
For COc1ccc(C#Cc2ccc([C@H]3[C@H](CO)N4CCCCN(Cc5ccccc5F)C[C@@H]34)cc2)cc1 the results were Pf Dd2 growth inactive and C diff growth -97.1.
Screening COc1ccccc1S(=O)(=O)N[C@H]1CC[C@H](CCn2cc(C3CCCC3)nn2)O[C@H]1CO returned Pf Dd2 growth inactive and C diff growth inactive.
For Cc1noc(C)c1S(=O)(=O)Nc1ccc2c(c1)C(=O)N([C@@H](C)CO)C[C@H](C)[C@@H](CN(C)S(=O)(=O)c1ccc(Cl)cc1)OCCCC[C@@H](C)O2 the results were Pf Dd2 growth -84 and C diff growth inactive.
Cc1ccc(S(=O)(=O)N(C)C[C@H]2OCCCC[C@H](C)Oc3ccc(NS(=O)(=O)c4ccc(Cl)cc4)cc3C(=O)N([C@H](C)CO)C[C@H]2C)cc1 was read as Pf Dd2 growth inactive and C diff growth inactive.
Screening COc1ccc2c3c(n(C)c2c1)[C@@H](CO)N(CC1CCCC1)CC31CCN(C(=O)Nc2ccccc2)CC1 returned Pf Dd2 growth -84 and C diff growth inactive.
For COc1ccc(S(=O)(=O)N[C@H]2CC[C@@H](CCn3cc(-c4ccccc4F)nn3)O[C@@H]2CO)cc1 the results were Pf Dd2 growth inactive and C diff growth inactive.
For C[C@@H]1CCCCO[C@@H](CN(C)Cc2ccc(Cl)c(Cl)c2)[C@@H](C)CN([C@H](C)CO)C(=O)c2cc(NC(=O)c3ccccc3)ccc2O1 the results were Pf Dd2 growth inactive and C diff growth inactive.
`CCCN(C)C[C@@H]1OCCCC[C@@H](C)Oc2ccc(NC(=O)C3CCCCC3)cc2C(=O)N([C@@H](C)CO)C[C@@H]1C` gave Pf Dd2 growth inactive and C diff growth inactive.
For C[C@@H]1CN([C@@H](C)CO)S(=O)(=O)c2ccc(C#CC3CCCC3)cc2O[C@@H]1CN(C)C(=O)Cc1ccncc1 the results were Pf Dd2 growth inactive and C diff growth inactive.
Screening C[C@@H]1CN([C@@H](C)CO)S(=O)(=O)c2ccc(-c3cccc(C(=O)N(C)C)c3)cc2O[C@@H]1CN(C)Cc1ccc2c(c1)OCO2 returned Pf Dd2 growth inactive and C diff growth inactive.
`C/C=C/c1ccc([C@H]2[C@@H](CO)N(CC3CCCCC3)[C@@H]2CNC(C)C)cc1` gave Pf Dd2 growth -93.6 and C diff growth inactive.
For CO[C@@H]1CN(C)C(=O)c2ccc(NC(=O)Nc3cccc(F)c3)cc2OC[C@H](C)NC[C@H]1C the results were Pf Dd2 growth -82.
For O=C(C1CC1)N1CC(=O)N2[C@@H](CO)[C@H](c3ccc(C#Cc4cccc(F)c4)cc3)[C@@H]2C1 the results were Pf Dd2 growth inactive and C diff growth inactive.
`CCCC(=O)Nc1ccc2c(c1)OC[C@@H](C)N(C(=O)c1ccncc1)C[C@H](C)[C@H](OC)CN(C)C2=O` gave Pf Dd2 growth inactive.
For C[C@H](CO)N1C[C@H](C)[C@H](CN(C)C(=O)Nc2ccc(F)cc2)Oc2c(NS(=O)(=O)c3cccs3)cccc2C1=O the results were Pf Dd2 growth inactive and C diff growth inactive.
For Cc1ccc(S(=O)(=O)Nc2ccc3c(c2)C(=O)N([C@H](C)CO)C[C@H](C)[C@H](CN(C)S(=O)(=O)c2ccc(Cl)cc2)OCCCC[C@H](C)O3)cc1 the results were Pf Dd2 growth inactive and C diff growth inactive.
For Cc1noc(C)c1S(=O)(=O)N(C)C[C@H]1OCCCC[C@H](C)Oc2ccc(NC(=O)Nc3ccccc3)cc2C(=O)N([C@@H](C)CO)C[C@@H]1C the results were Pf Dd2 growth inconclusive and C diff growth inactive.
Screening Cc1noc(C)c1S(=O)(=O)N1[C@@H]2CNC[C@H]1C2c1ccc(-c2ccccc2)cc1 (stereo partly specified) returned Pf Dd2 growth inactive and C diff growth inactive.
Screening O=C(NC1CCCC1)[C@@H]1[C@@H](CO)[C@@H]2Cn3c(ccc(-c4cccc(F)c4)c3=O)[C@H]1N2 returned Pf Dd2 growth inactive and C diff growth inactive.

Screening results from PubChem.
